Measured values taken from PubChem BioAssay.
Activity calls are given as the source filed them.

What was measured:
[1] = test system: PRMT1 (protein arginine N-methyltransferase 1); assay: PRMT1 binders on small-molecule microarrays, primary screen, biochemical, small-molecule microarray, 635 nm fluorescence (AID 1088); settings: small-molecule microarray binding, higher = more signal;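 note: binding of Prmt1 protein to compounds spotted on small-molecule microarray slides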
[2] = yeast growth modulation, basal conditions, primary screen, YJM789 clinical isolate, OD600, 24 h (AID 1089);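 note: growth of clinical yeast isolate S. cerevisiae YJM 789 seeded 1000 cells per well; test concentration not given here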; settings: S. cerevisiae YJM789 growth, higher = more signal, called active from +8 up or from −8 down
[3] = fission yeast growth modulation, primary screen, strain 972, OD600, 24 h, no modulator (AID 1090);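 note: basal condition with compound alone and no growth modifier present; test concentration not given here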; settings: S. pombe 972 growth, higher = more signal, called active from +8 up or from −8 down
[4] = S. cerevisiae growth modulation with rapamycin, primary screen, strain BY4716, OD600, 96 h (AID 1091); settings: higher = more signal, called active from +8 up or from −8 down; note: test concentration not given here
[5] = biological target: Torsin-1A-interacting protein 2 (Homo sapiens) (UniProt Q8NFQ8); assay: LULL1 binders on small-molecule microarray, primary screen, cell lysate, human LULL1 lysate, 635/667 nm fluorescence (AID 1092); settings: hLULL1 lysate binding, 635 nm fluorescence, higher = more signal;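 note: probe is lysate of COS7 cells overexpressing human LULL1; score merges per-feature 667 nm fluorescence with signal-to-noise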
[6] = E. coli growth modulation, two-sided OD650, primary screen, E. coli filamentation project, strain DRC41, 24 h (AID 1093); settings: OD650, 24 h, higher = more signal, called active from +8 up or from −8 down;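 note: MC1000 strain lacking acrAB efflux and sulA so SOS filamentation is blocked; test concentration not given here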
[7] = small-molecule microarray binders of probe aLefty2, primary screen, biochemical, biotinylated probe, 635/667 nm fluorescence (AID 1094); settings: higher = more signal;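 note: score merges spot fluorescence near 667 nm with spot signal-to-noise ratio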
[8] = test system: Noggin (protein binding on small-molecule microarray); assay: Noggin binders on small-molecule microarray, primary screen, biochemical, 635/667 nm fluorescence (AID 1095); settings: 635 nm fluorescence, higher = more signal;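 note: score merges 667 nm feature fluorescence with signal to noise over triplicate slides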
[9] = biological target: Neurogenic locus notch homolog protein 3 (Homo sapiens) (UniProt Q9UM47); assay: NOTCH3 binders on small-molecule microarray, primary screen, biochemical, 635/667 nm fluorescence (AID 1096); settings: NOTCH3 binding, 635 nm fluorescence, higher = more signal
[10] = small-molecule microarray binders of probe aEGFR, primary screen, biochemical, biotinylated probe, 635/667 nm fluorescence (AID 1097); settings: higher = more signal;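 note: probe is a biotinylated anti-EGFR antibody binding compounds printed on slides; score combines fluorescence near 667 nm and signal to noise of each spot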
[11] = test system: Plasmodium falciparum Sir2 (PF13_0152, Sir2A); assay: pfSir2 binders on small-molecule microarrays, primary screen, biochemical, small-molecule microarray, 635 nm fluorescence (AID 1098); settings: small-molecule microarray binding, fluorescence 635 nm; higher = more signal;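 note: score merges spot fluorescence intensity with its signal-to-noise ratio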
[12] = small-molecule microarray binders of probe aDKK1, primary screen, biochemical, biotinylated probe, 635/667 nm fluorescence (AID 1099); settings: higher = more signal;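 note: score merges 667nm spot fluorescence with signal to noise across triplicate slides; reference of the scale not given here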
[13] = small-molecule microarray binders of probe aCHRDL2, primary screen, biochemical, biotinylated probe, 635/667 nm fluorescence (AID 1100); settings: higher = more signal
[14] = splicing luciferase reporter signal modulators, primary screen, spliceosome inhibition project, cell-based, HEK293, splice +/- reporter (AID 1101); settings: luminescence, 24 h, higher = more signal, called active from +8 up or from −8 down;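 note: HEK293 cells carrying a splicing-competent luciferase reporter gene; test concentration not given here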
[15] = biological target: Fibroblast growth factor 10 (Homo sapiens) (UniProt O15520); assay: FGF10 binders on small-molecule microarrays, primary screen, biochemical, small-molecule microarray, 635 nm fluorescence (AID 1102); settings: FGF10 binding, fluorescence 635 nm, higher = more signal
[16] = test system: glycogen synthase kinase-3 (GSK3A per assay name; protocol says GSK3B); assay: GSK3 binders on small-molecule microarrays, primary screen, biochemical, small-molecule microarray, 635 nm fluorescence, GSK3A (AID 1103); settings: small-molecule microarray binding, fluorescence 635 nm; higher = more signal; note: the record names both GSK3A and GSK3B
[17] = biological target: Epidermal growth factor receptor (Homo sapiens) (UniProt P00533); assay: EGFR binders on small-molecule microarrays, primary screen, biochemical, small-molecule microarray, 635 nm fluorescence (AID 1104); settings: EGFR binding, higher = more signal;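 note: score merges 667 nm emission intensity with spot signal to noise over triplicate slides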
[18] = biological target: Follistatin-related protein 3 (Homo sapiens) (UniProt O95633); assay: FSTL3 binders on small-molecule microarrays, primary screen, biochemical, small-molecule microarray, 635 nm fluorescence (AID 1105); settings: FSTL3 binding, higher = more signal;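 note: score merges emission near 667 nm and signal to noise per printed spot across three slides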
[19] = biological target: Dickkopf-related protein 1 (Homo sapiens) (UniProt O94907); assay: DKK1 binders on small-molecule microarrays, primary screen, biochemical, small-molecule microarray, 635 nm fluorescence scan (AID 1106); settings: DKK1 binding, higher = more signal;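 note: score merges emission near 667 nm with signal to noise over three replicate slides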
[20] = test system: Inhibin beta A chain (activin A); assay: INHBA (activin A) binders on microarrays, primary screen, biochemical, small-molecule microarray, 635 nm fluorescence scan (AID 1107); settings: small-molecule microarray binding, higher = more signal;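 note: mouse activin A protein probed at 4.33 µg/mL on printed slides; score merges bound-protein fluorescence near 667 nm with spot signal-to-noise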

Follistatin-related protein 3 (Homo sapiens), sequence (O95633 whole entry, looked up): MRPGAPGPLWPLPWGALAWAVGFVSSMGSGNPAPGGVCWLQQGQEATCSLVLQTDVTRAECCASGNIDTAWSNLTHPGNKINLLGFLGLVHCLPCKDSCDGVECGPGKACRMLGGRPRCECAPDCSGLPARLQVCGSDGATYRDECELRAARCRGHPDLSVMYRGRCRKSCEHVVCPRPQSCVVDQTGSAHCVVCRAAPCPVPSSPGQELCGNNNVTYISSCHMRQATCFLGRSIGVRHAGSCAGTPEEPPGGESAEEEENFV
Dickkopf-related protein 1 (Homo sapiens), sequence (O94907 whole entry, looked up): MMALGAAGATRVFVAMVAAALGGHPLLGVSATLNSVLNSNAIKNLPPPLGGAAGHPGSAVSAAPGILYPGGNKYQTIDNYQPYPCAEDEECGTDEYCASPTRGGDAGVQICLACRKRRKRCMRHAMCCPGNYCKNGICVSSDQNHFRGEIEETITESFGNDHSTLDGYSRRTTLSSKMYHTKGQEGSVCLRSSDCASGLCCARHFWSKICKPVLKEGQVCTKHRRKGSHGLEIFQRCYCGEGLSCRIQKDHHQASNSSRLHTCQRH
Fibroblast growth factor 10 (Homo sapiens), sequence (O15520 whole entry, looked up): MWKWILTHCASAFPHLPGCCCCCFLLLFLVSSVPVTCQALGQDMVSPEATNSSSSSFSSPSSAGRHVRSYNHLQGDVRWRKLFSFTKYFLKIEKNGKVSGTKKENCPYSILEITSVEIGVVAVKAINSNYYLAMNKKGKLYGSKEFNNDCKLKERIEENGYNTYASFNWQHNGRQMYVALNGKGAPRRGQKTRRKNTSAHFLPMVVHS
Epidermal growth factor receptor (Homo sapiens), sequence (P00533 whole entry, looked up): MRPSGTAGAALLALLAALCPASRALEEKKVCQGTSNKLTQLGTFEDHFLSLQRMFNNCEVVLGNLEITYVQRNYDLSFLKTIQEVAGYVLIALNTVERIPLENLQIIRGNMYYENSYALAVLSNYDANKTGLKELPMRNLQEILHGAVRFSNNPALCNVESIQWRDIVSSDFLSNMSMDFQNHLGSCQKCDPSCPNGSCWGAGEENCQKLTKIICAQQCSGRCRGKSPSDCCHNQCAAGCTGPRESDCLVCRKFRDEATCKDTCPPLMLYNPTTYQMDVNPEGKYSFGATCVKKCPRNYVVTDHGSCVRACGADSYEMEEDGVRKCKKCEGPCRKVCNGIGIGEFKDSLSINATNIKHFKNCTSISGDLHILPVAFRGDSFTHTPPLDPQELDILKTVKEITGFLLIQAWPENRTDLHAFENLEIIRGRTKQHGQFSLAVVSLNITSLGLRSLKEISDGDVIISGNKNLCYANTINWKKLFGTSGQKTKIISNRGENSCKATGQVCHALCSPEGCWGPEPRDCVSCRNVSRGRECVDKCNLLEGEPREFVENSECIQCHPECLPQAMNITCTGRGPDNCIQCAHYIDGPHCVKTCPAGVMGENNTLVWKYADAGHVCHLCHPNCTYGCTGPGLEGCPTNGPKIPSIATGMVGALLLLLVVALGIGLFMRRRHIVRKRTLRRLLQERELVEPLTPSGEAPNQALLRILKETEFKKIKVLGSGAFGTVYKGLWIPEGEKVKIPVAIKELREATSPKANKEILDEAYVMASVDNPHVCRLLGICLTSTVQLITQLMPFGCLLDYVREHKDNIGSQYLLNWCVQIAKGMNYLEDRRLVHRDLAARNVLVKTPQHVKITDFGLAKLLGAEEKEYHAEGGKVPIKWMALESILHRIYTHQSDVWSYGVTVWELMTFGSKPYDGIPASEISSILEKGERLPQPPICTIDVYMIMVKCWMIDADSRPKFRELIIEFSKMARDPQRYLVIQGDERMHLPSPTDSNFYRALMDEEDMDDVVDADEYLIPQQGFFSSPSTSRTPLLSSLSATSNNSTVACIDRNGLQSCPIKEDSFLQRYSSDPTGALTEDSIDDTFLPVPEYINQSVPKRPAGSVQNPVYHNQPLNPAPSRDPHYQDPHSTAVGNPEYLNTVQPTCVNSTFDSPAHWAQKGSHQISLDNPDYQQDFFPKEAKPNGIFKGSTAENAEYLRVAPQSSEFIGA
Neurogenic locus notch homolog protein 3 (Homo sapiens), sequence (Q9UM47 whole entry, looked up): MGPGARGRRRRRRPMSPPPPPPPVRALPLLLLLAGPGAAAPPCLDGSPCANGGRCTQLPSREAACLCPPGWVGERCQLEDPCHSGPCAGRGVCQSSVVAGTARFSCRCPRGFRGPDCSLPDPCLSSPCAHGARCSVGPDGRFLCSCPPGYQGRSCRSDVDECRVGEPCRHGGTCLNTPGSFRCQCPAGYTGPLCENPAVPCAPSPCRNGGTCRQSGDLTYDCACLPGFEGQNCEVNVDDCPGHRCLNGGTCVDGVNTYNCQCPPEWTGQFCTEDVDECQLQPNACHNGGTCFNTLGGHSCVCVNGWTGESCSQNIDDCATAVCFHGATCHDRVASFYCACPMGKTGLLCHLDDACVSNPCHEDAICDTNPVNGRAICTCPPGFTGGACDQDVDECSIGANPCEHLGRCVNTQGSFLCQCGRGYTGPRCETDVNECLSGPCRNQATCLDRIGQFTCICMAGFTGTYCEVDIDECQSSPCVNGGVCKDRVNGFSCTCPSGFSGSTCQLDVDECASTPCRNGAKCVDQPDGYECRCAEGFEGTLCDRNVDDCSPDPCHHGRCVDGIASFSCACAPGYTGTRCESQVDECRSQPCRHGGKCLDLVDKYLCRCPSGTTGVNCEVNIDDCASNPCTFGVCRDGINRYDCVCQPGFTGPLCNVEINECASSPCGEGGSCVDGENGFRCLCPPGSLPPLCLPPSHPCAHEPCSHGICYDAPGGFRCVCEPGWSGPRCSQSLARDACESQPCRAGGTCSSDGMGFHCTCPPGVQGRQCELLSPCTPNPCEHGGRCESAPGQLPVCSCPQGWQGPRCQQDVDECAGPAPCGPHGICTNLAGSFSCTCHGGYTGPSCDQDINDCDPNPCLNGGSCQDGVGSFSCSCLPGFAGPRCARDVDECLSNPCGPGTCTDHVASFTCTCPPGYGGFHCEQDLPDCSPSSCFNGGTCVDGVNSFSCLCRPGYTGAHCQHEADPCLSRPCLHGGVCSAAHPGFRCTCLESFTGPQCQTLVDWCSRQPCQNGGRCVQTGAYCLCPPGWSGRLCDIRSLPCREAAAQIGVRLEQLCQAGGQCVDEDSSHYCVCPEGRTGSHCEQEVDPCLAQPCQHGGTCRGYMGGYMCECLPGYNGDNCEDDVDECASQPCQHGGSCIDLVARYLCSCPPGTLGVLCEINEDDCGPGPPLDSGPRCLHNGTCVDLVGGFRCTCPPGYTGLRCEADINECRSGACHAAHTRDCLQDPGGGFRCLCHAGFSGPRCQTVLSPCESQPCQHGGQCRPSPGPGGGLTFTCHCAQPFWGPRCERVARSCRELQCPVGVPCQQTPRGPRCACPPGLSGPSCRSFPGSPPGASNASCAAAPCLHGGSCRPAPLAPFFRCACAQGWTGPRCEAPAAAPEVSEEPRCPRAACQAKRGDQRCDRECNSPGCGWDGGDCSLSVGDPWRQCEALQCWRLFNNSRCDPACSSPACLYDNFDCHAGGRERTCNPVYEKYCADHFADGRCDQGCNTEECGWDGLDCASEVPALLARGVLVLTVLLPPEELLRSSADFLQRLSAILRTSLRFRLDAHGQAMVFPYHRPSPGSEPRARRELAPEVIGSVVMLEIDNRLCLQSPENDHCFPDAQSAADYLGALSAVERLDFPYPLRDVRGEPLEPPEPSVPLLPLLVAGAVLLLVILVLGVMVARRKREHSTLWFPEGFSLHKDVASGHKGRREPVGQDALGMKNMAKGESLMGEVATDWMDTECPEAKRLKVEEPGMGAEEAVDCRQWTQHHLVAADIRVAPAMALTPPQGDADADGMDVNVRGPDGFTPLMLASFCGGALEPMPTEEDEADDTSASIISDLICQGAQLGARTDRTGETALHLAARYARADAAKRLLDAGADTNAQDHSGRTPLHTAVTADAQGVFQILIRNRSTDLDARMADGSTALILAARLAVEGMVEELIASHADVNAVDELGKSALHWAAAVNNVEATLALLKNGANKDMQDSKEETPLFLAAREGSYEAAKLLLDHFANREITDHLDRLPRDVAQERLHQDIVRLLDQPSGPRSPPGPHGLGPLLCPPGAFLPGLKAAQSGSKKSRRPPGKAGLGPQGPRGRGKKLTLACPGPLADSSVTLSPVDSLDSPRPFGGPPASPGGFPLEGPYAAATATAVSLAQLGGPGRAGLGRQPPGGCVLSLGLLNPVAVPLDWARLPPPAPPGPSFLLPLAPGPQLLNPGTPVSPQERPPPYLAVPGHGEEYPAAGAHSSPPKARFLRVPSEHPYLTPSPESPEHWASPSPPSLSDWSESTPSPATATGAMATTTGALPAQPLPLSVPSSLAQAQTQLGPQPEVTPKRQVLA
Torsin-1A-interacting protein 2 (Homo sapiens), sequence (Q8NFQ8 whole entry, looked up): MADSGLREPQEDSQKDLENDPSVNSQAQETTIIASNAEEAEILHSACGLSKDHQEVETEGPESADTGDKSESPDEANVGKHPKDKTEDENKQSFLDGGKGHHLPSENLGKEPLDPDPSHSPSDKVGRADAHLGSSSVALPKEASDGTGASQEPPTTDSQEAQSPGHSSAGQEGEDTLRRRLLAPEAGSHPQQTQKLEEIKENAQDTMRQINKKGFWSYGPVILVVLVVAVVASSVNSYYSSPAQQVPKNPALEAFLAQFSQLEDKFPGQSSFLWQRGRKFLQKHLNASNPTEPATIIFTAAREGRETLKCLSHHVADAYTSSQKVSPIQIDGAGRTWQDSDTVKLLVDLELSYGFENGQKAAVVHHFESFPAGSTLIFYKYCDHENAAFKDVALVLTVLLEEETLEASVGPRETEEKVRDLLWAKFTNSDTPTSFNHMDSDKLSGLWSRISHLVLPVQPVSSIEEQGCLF

| SMILES | composite z-score [1] | z-score [2] | z-score [3] | z-score [4] | composite z-score [5] | z-score [6] | composite z-score [7] | composite z-score [8] | composite z-score [9] | composite z-score [10] | composite z-score [11] | composite z-score [12] | composite z-score [13] | z-score [14] | composite z-score [15] | composite z-score [16] | composite z-score [17] | composite z-score [18] | composite z-score [19] | composite z-score [20] |
| --- | --- | --- | --- | --- | --- | --- | --- | --- | --- | --- | --- | --- | --- | --- | --- | --- | --- | --- | --- | --- |
| COc1ccc([Si](C)(C)[C@H]2[C@H](CC(=O)N3Cc4ccccc4C[C@H]3CO)O[C@@]3(C(=O)N(Cc4ccc(N5CCOC5=O)cc4)c4ccccc43)[C@@H]2C)cc1 | 1.57 | -1.31 (inactive) | -0.053 (inactive) | 2.17 (inactive) | 1.25 | -0.167 (inactive) | -0.123 | 1.46 | 1.11 | -0.022 | 0.149 | -0.161 | -0.345 | -0.817 (inactive) | 0.878 | 0.676 | 1.03 | 1.04 | 0.929 | 1.05 |
| CCOC(=O)[C@@H]1CCCCN1C(=O)C(=O)OC | 0.828 | 0.0293 (inactive) | 0.656 (inactive) | -0.131 (inactive) | 0.377 | 0.66 (inactive) | -0.0728 | 0.415 | 0.717 | -0.133 | 0.157 | -0.0335 | -0.402 | 1.11 (inactive) | 0.549 | 0.547 | 0.243 | 0.751 | 0.333 | -0.206 |
| COC(=O)C(CC#Cc1ccc2c(c1)[C@]1(C(=O)N2)[C@H](c2ccc(O)cc2)N2[C@H](c3ccccc3)[C@H](c3ccccc3)OC(=O)[C@H]2[C@@H]1C(=O)NC[C@H](O)c1ccccc1)C(=O)OC | 1.55 | 0.31 (inactive) | 0.174 (inactive) | -0.131 (inactive) | 1.97 | -0.968 (inactive) | 0.0634 | 0.668 | 1.09 | 0.128 | -0.282 | 0.6 | 0.405 | 0.0183 (inactive) | 0.986 | 1.11 | 0.588 | 0.523 | 0.432 | 0.335 |
| CCC1=C2CN(Cc3ccccc3)[C@@H](C(=O)Cc3ccccc3)C2C=CCC1 (stereo not given in full) | -0.279 | -0.273 (inactive) | -2.18 (inactive) | -0.728 (inactive) | 2.47 | 0.673 (inactive) | -0.164 | 0.751 | 0.841 | -0.177 | 1.46 | -0.0616 | -0.141 | -1.04 (inactive) | 0.57 | -0.439 | -0.42 | 0.532 | 0.118 | 0.749 |
| CCOC(=O)C1=CC[C@@H](c2ccccc2F)N(S(=O)(=O)c2ccc(C)cc2)[C@H]1c1ccccc1 | 1.12 | -0.0047 (inactive) | 1.29 (inactive) | 0.151 (inactive) | 2.72 | -0.818 (inactive) | -0.0551 | 0.63 | 0.812 | -0.101 | 0.441 | 0.128 | -0.106 | -1.12 (inactive) | 0.801 | 1.16 | 0.486 | 0.766 | 0.253 | 0.713 |
| COCCOC(=O)N1C(=O)[C@@]2(c3ccccc31)[C@H](C(=O)NC[C@H](O)c1ccccc1)[C@H]1C(=O)O[C@H](c3ccccc3)[C@H](c3ccccc3)N1[C@@H]2c1ccc(O)cc1 | 1.53 | 0.787 (inactive) | 0.259 (inactive) | 2.83 (inactive) | 3.01 | 1.14 (inactive) | -0.109 | 0.915 | 1.05 | 0.569 | 1.54 | 0.804 | 0.24 | -0.118 (inactive) | 1.42 | 1.32 | 1.01 | 1.44 | 0.827 | -0.0795 |
| [N-]=[N+]=Nc1ccccc1C[C@@]1(C(=O)N2CCOCC2)N=C(c2ccc(OCCCO)cc2)O[C@@H]1c1ccccc1 | 1.54 | -1.41 (inactive) | -2.77 (inactive) | 0.0666 (inactive) | 3.38 | 0.568 (inactive) | 0.0946 | 0.955 | 1.11 | 0.778 | 0.816 | 1.46 | 0.59 | -0.818 (inactive) | 1.36 | 1.31 | 0.577 | 1.25 | -0.0771 | -0.431 |
| CCCN1C(=O)[C@]2(Cc3ccccc31)N=C(c1ccc(OCCCO)cc1)O[C@@H]2c1ccccc1 | 1.55 | -1.49 (inactive) | -2.93 (inactive) | 1.44 (inactive) | 2.74 | -0.0411 (inactive) | -0.0391 | 1.66 | 1.03 | -0.139 | 1.07 | 0.0194 | 0.865 | -0.898 (inactive) | 0.592 | 1.26 | -0.489 | 0.515 | -0.303 | 0.72 |
| O=C1C[C@]2(c3ccc([N+](=O)[O-])cc3)C(=O)N(C3CC3)c3cc(CO)ccc3[C@H]2N1CC12CC3CC(CC(C3)C1)C2 | 0.739 | -0.263 (inactive) | 0.436 (inactive) | -0.574 (inactive) | 1.87 | -1.29 (inactive) | -0.171 | -1.02 | -0.466 | -0.228 | 0.437 | -0.105 | 0.617 | -0.922 (inactive) | -0.511 | -0.393 | -0.951 | -0.924 | -0.769 | -0.383 |
| CC#CCO[Si](C#Cc1ccccc1)(C(C)C)C(C)C | -0.877 | -1.72 (inactive) | -19.5 (active) | -1.86 (inactive) | -0.669 | -0.304 (inactive) | -0.135 | 0.709 | 0.231 | -0.203 | -0.849 | -0.105 | 0.194 | 1.07 (inactive) | 0.754 | -0.872 | 0.457 | -0.719 | -0.999 | 1.14 |
